In PubChem BioAssay:
Results with a measured potency or affinity are listed apart. Inconclusive results are not listed. Active and inactive are the calls of the source. Unless noted, no rule for the calls is given here.

Assays:
[1] = cytotoxicity in PAX8-dependent RMG-1 cells, dose response, cell-based, cherry-pick (AID 687029;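 active = signal drop whose fitted half-maximal concentration is at most twice the top valid dose, in every test run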;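 also: cells exposed to compound for 96 hours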)
[2] = cytotoxicity in IOSE-T80 ovarian epithelial cells, dose response, selectivity assay for PAX8 inhibitor project, cell-based, cherry-pick (AID 687032;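 active = fitted half-maximal concentration for viability loss no higher than twice the top valid dose, in every repeat run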;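 also: cells exposed to compound for 96 h before reading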)
[3] = inhibitors of CMV-promoter luciferase reporter, dose response, counter-screen for Pax8 inhibitor project, cell-based, HEK293, luminescence, dry powder (AID 743020;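 active = signal-lowering compounds whose fitted half-maximal concentration is at or below twice the top tested dose in every run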;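 also: HEK293 cells stably expressing the CMV luciferase reporter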)
[4] = non-specific cell cytotoxicity, dose response, cytotoxicity control for PAX8 inhibitor project, plate reader, dry powder samples (AID 743021)
[5] = IGROV1 ovarian cancer cell cytotoxicity, dose response, PAX8 inhibitor project, plate reader, dry powder samples (AID 743043);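 also: more negative means fewer viable cells or more cytotoxicity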
[6] = IOSE-T80 ovarian epithelial cell cytotoxicity, dose response, cytotoxicity control for PAX8 inhibitor project, plate reader, dry powder samples (AID 743045);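 also: more negative values mean more cell killing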
[7] = A2780 ovarian cancer cell cytotoxicity, dose response, cytotoxicity control, plate reader, dry powder samples (AID 743046)
[8] = cytotoxicity in OVCAR8 ovarian cancer cells, dose response, PAX8 project, cell-based, plate reader, dry powder samples (AID 743197)

Measured: outcome

C[C@@H]1CCCCO[C@@H](CN(C)C(=O)NC2CCCCC2)[C@H](C)CN([C@H](C)CO)C(=O)c2cc(NS(=O)(=O)c3ccc(Cl)cc3)ccc2O1
not listed: [7] | [8]
inactive: all other assays above

Cc1cccc(S(=O)(=O)N2C[C@@H](O)COC[C@@H]3O[C@@H](CC(=O)Nc4ccc(-c5ccccc5)cc4)CC[C@H]32)c1
not listed: [7] | [8]
inactive: all other assays above

Cc1ccc(S(=O)(=O)Nc2ccc3c(c2)C(=O)N([C@H](C)CO)C[C@@H](C)[C@H](CN(C)C(=O)Nc2cccc4ccccc24)OCCCC[C@@H](C)O3)cc1
not listed: [8]
inactive: all other assays above

C[C@H](CO)N1C[C@H](C)[C@@H](CN(C)S(=O)(=O)c2cccc(F)c2)OCc2ccccc2-c2c(n(C)c3ccccc23)C1=O
not listed: [8]
inactive: all other assays above

C[C@@H]1CCCCO[C@H](CN(C)Cc2ccc(C(F)(F)F)cc2)[C@H](C)CN([C@@H](C)CO)C(=O)c2cc(NS(=O)(=O)c3ccc(Cl)cc3)ccc2O1
not listed: [8]
inactive: all other assays above

C[C@H]1CN([C@@H](C)CO)C(=O)Cc2cc(NC(=O)NC3CCCCC3)ccc2O[C@H]1CN(C)Cc1ccc(-c2ccccc2)cc1
not listed: [8]
inactive: all other assays above

C[C@@H](O)C#Cc1ccc2c(c1)O[C@H](CN(C)Cc1ccc(-c3ccccc3)cc1)[C@@H](C)CN([C@@H](C)CO)S2(=O)=O
not listed: [8]
inactive: all other assays above

C[C@@H]1CCCCO[C@@H](CN(C)C(=O)Nc2ccc(C(F)(F)F)cc2)[C@H](C)CN([C@H](C)CO)C(=O)c2cc(NS(=O)(=O)c3ccc(F)cc3)ccc2O1
not listed: [8]
inactive: all other assays above

C[C@@H]1CN([C@H](C)CO)C(=O)c2cc(NS(=O)(=O)c3ccccc3)ccc2O[C@@H](C)CCCCO[C@@H]1CN(C)CC1CCCCC1
not listed: [8]
inactive: all other assays above

C[C@H]1CCCCO[C@H](CN(C)S(=O)(=O)c2ccc(F)cc2)[C@@H](C)CN([C@@H](C)CO)C(=O)c2cc(NS(=O)(=O)c3ccc(Cl)cc3)ccc2O1
not listed: [8]
inactive: all other assays above

Cc1noc(C)c1S(=O)(=O)Nc1ccc2c(c1)C(=O)N([C@H](C)CO)C[C@@H](C)[C@H](CN(C)C(=O)Nc1ccc(C(F)(F)F)cc1)OCCCC[C@@H](C)O2
not listed: [8]
inactive: all other assays above

COc1ccccc1-c1ccc2c(c1)[C@@H]1[C@@H](CCN1S(=O)(=O)c1ccccc1F)[C@H](CO)N2
inactive: all assays above

CC(C)CC#Cc1ccc2c(c1)O[C@H](CN(C)S(=O)(=O)c1ccc(F)cc1)[C@@H](C)CN([C@@H](C)CO)S2(=O)=O
not listed: [8]
inactive: all other assays above

CC(C)NC(=O)N(C)C[C@H]1OCCCC[C@@H](C)Oc2ccc(NC(=O)Nc3ccc(C(F)(F)F)cc3)cc2C(=O)N([C@@H](C)CO)C[C@H]1C
not listed: [8]
inactive: all other assays above

O=C(Nc1ccc(C(F)(F)F)cc1)Nc1ccc2c(c1)[C@H]1C[C@@H](CC(=O)N3CCc4ccccc4C3)O[C@@H](CO)[C@H]1O2
not listed: [8]
inactive: all other assays above

Cc1ccccc1-c1ccc2c(c1)O[C@H](CN(C)C(=O)Nc1ccc(C(F)(F)F)cc1)[C@@H](C)CN([C@H](C)CO)S2(=O)=O
not listed: [8]
inactive: all other assays above

C[C@H](CO)N1C[C@H](C)[C@H](CN(C)Cc2ccc(C(F)(F)F)cc2)OCCCC[C@H](C)Oc2ccc(NC(=O)NC3CCCCC3)cc2C1=O
not listed: [8]
inactive: all other assays above

C[C@@H]1CCCCO[C@@H](CN(C)Cc2ccc(C(F)(F)F)cc2)[C@H](C)CN([C@@H](C)CO)C(=O)c2cc(NC(=O)Nc3ccc(F)cc3)ccc2O1
inactive: all assays above

C[C@@H]1CCCCO[C@@H](CN(C)C(=O)c2ccccc2)[C@H](C)CN([C@H](C)CO)C(=O)c2cc(NC(=O)Nc3ccc(C(F)(F)F)cc3)ccc2O1
not listed: [8]
inactive: all other assays above

C[C@@H]1CN([C@H](C)CO)C(=O)c2cc(NC(=O)Cc3ccccc3)ccc2O[C@@H](C)CCCCO[C@@H]1CN(C)Cc1ccc(C(F)(F)F)cc1
not listed: [8]
inactive: all other assays above

CC(C)CC1NC(=S)N(Cc2ccccc2)C1=O (stereo unspecified)
not listed: [8]
inactive: all other assays above

COc1ccccc1C(=O)Nc1ccc2c(c1)C(=O)N(C)[C@@H]1CC[C@@H](CC(=O)NCc3ccc(Cl)c(Cl)c3)O[C@H]1CO2
not listed: [8]
inactive: all other assays above

C[C@@H]1CN([C@H](C)CO)C(=O)CCCn2cc(nn2)CO[C@H]1CN(C)C(=O)Nc1ccc(-c2cccs2)cc1
not listed: [8]
inactive: all other assays above

C[C@@H]1CCCCO[C@H](CN(C)C(=O)Nc2ccc(C(F)(F)F)cc2)[C@@H](C)CN([C@@H](C)CO)C(=O)c2cc(NC(=O)Nc3ccc(C(F)(F)F)cc3)ccc2O1
not listed: [8]
inactive: all other assays above

COc1cccc(C#Cc2ccc3c(c2)O[C@@H](CN(C)C(=O)c2ccccn2)[C@H](C)CN([C@@H](C)CO)S3(=O)=O)c1
not listed: [8]
inactive: all other assays above

C[C@H](CO)N1C[C@H](C)[C@H](CN(C)CC2CCCCC2)Oc2ccc(NS(=O)(=O)c3ccc(Cl)cc3)cc2CC1=O
inactive: all assays above

C[C@@H]1CN([C@H](C)CO)C(=O)c2cc(NC(=O)Nc3ccccc3)ccc2O[C@@H](C)CCCCO[C@H]1CN(C)C(=O)Nc1ccc(C(F)(F)F)cc1
not listed: [8]
inactive: all other assays above

COc1ccccc1C#Cc1ccc2c(c1)O[C@@H](CN(C)Cc1cncnc1)[C@H](C)CN([C@H](C)CO)S2(=O)=O
not listed: [8]
inactive: all other assays above

COc1ccc2c3c([nH]c2c1)[C@H](CO)N(C(=O)Nc1cccc(F)c1)CC31CCN(S(=O)(=O)c2cccc(C)c2)CC1
not listed: [8]
inactive: all other assays above

O=C(Cc1ccccc1)N1CC[C@H]2[C@H](CO)Nc3ccc(C4=CCCCC4)cc3[C@H]21
inactive: all assays above

C[C@@H]1CN([C@H](C)CO)C(=O)c2cc(NC(=O)Nc3ccc(F)cc3)ccc2O[C@@H](C)CCCCO[C@H]1CN(C)C(=O)Nc1ccc(C(F)(F)F)cc1
not listed: [8]
inactive: all other assays above

O=C(Nc1ccc(F)cc1)N1CC(=O)N2[C@@H](CO)[C@@H](c3ccc(C#Cc4ccc(F)cc4)cc3)[C@@H]2C1
not listed: [8]
inactive: all other assays above

Cc1ccc(S(=O)(=O)N(C)C[C@H]2Oc3cc(C#Cc4ccncc4)ccc3S(=O)(=O)N([C@H](C)CO)C[C@H]2C)cc1
not listed: [8]
inactive: all other assays above

C[C@@H]1CCCCO[C@@H](CN(C)C(=O)Nc2ccc(C(F)(F)F)cc2)[C@H](C)CN([C@H](C)CO)C(=O)c2cc(NS(=O)(=O)c3ccc(Cl)cc3)ccc2O1
not listed: [8]
inactive: all other assays above

C[C@@H]1CN([C@H](C)CO)C(=O)c2cc(NC(=O)Nc3ccc(C(F)(F)F)cc3)ccc2O[C@@H](C)CCCCO[C@H]1CN(C)S(=O)(=O)c1ccc(Cl)cc1
not listed: [8]
inactive: all other assays above

COc1ccc(-c2ccc3c(c2)[C@@H]2[C@@H](CCN2S(=O)(=O)c2ccc(OC)cc2)[C@@H](CO)N3C)cc1
not listed: [8]
inactive: all other assays above

C[C@@H]1CN([C@H](C)CO)C(=O)c2cc(NC(=O)Nc3ccc(F)cc3)ccc2O[C@@H](C)CCCCO[C@@H]1CN(C)Cc1ccc(Cl)c(Cl)c1
not listed: [8]
inactive: all other assays above
